Source: PubChem BioAssay
TSHR antagonist: Antagonists of the Thyroid Stimulating Hormone Receptor: HTS campaign. Thyrotropin receptor (Homo sapiens), P16473. TSHR-expressing cells, TSH-stimulated cAMP HTRF, 2 h; stronger effect = lower value. activity change, negative = inhibition, % at 11.5 µM. 330,000 compounds, 0.2% hits;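 active = activity change below a set negative limit, meaning inhibition stronger than a set level, cut at about -70% in these data; inconclusive = activity change between two set negative limits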; also: % is scaled to controls: 0 for no effect and ±100 for the full control effect
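TSHR-expressing cells were treated with compounds, then stimulated with TSH at EC80 (4nM final) for 2 hours at 37 deg C. Cellular cAMP was measured by HTRF competition between lysate cAMP and cAMP-d2 for a cryptate-labelled anti-cAMP antibody.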
D3 antag: qHTS of D3 Dopamine Receptor Antagonist: qHTS. 360,000 compounds, 2.5% hits. max response, negative = inhibition, %. D(3) dopamine receptor (Homo sapiens), P35462. D3R cells, DiscoveRx beta-arrestin luminescence, antagonist mode; stronger effect = lower value; in the data active = max response below about -50%; inconclusive = no clear call, values can overlap the other calls; also: % is scaled to controls: 0 for no effect and ±100 for the full control effect
Target sequence (P35462 whole entry, looked up): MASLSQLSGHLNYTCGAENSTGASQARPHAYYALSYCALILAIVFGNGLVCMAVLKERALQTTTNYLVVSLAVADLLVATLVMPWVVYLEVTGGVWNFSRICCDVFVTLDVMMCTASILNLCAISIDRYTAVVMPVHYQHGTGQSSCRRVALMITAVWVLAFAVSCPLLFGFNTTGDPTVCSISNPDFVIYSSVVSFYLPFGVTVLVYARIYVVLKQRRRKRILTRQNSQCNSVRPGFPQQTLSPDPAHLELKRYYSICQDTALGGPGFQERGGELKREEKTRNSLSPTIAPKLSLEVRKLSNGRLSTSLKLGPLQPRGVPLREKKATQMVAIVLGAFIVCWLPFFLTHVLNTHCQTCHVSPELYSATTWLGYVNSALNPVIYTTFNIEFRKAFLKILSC
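Cells expressing the human receptor were seeded at 1500 cells/well, incubated overnight at 37 degrees C in 5% CO2, then exposed to library compounds with dopamine controls for 90 minutes at 37 degrees C before luminescent detection.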
B2AR arrestin: qHTS assay of beta-arrestin-biased ligands of beta2-adrenergic receptor; beta-arrestin recruitment to beta2AR, cell-based reporter; Potency, µM (highest dose often 46.1 µM), without a hit: at the top dose activation, actives largely listed as activators; 330,000 compounds, 0.02% hits; AID 492947, 2010; active = well fitted activation curve with a large enough effect; inconclusive = small, poorly fitted or top-dose-only effect;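 also: potency is read from the fitted curve at half-maximal effect; 0% = DMSO controls and full agonism = EC100 isoproterenol or metaproterenol; nearly all actives have a fitted effect of over 65% in size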
DRD3 agonist: qHTS of D3 Dopamine Receptor Agonist: qHTS. D(3) dopamine receptor (Homo sapiens), P35462. 410,000 compounds, 0.58% hits. D3R DiscoveRx beta-arrestin cells, luminescence, 90 min. AID 652048, 2013. max activation, %; in the data active = max activation above about 30%; also: 0% is about no effect
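Cells at 1500/well, incubated overnight, then treated with pinned compounds (dopamine as control) for 90 min at 37 degrees C. DiscoveRx reagent added for 30 - 60 minutes at room temperature; luminescence read.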
* hit, by the source's call; ? = inconclusive; / = not tested or not shown. This is a sample that favours compounds with a hit; in the whole collection about 2.9% have one here.

SMILES	TSHR antagonist	D3 antag	B2AR arrestin	DRD3 agonist
COc1ccc(NC(=O)Cn2c(=O)n(CCc3ccccc3)c(=O)c3sc4ccccc4c32)cc1	/	/	/	-16.8
CCOC(=O)Nc1sc2c(c1C#N)CCC(C)C2 (stereo not given)	10.5	1.0	0.2%	4.3
CC(C(=O)c1ccccc1)[n+]1cccc(Br)c1 (stereo not given)	-1.8	-71.4*	0.5%	-5.4
Fc1ccccc1CN1CCC(Cc2ccccc2)CC1	41.3	-79.3*	0.7%	-15.7
COC(=O)c1cccc(N(CC(=O)NC2CCCC2)C(=O)CCC(=O)Nc2cc(C)on2)c1	1.4	5.0	0.0%	3.9
O=c1cc(CN2CCOCC2)c2c(ccc3ccccc32)o1	-5.5	25.4	0.3%	3.4
O=C1CN(S(=O)(=O)c2cc(C(=O)O)ccc2Cl)c2ccccc2N1	-76.3*	-17.7	0.0%	-12.2
O=C(NCc1ccccc1Cl)c1ccc2c(c1)NC(=O)C(CS(=O)(=O)Cc1ccc(F)cc1Cl)N2 (stereo not given)	/	/	/	47.3*
Fc1ccc2[nH]c3c(N4CCN(c5ccccc5)CC4)ncnc3c2c1	-88.6*	-13.4	-0.1%	5.3
COc1ccc(NC(=O)c2ccco2)cc1NC(=O)COc1ccc(Cl)c(C)c1	/	/	/	9.8
CCOc1ccccc1NC(=O)C(=O)/C=C(\O)c1cc(OC)ccc1OC	-1.8	-52.8*	-0.2%	0.9
C[C@H](CO)N1C[C@H](C)[C@@H](CN(C)Cc2ccc3c(c2)OCCN3C)OCc2cnnn2CCCC1=O	/	-87.6*	/	-5.3
CSc1ccc(CCNC(=O)C2CCN(c3ncnc4c3nc3n4CCCCC3)CC2)cc1	/	/	/	-1.6
Cc1ncc(CO)c(/C=N/Nc2ccc(C(F)(F)F)cn2)c1O	-9.1	-73.7*	-0.3%	-22.7
O=C(Nn1c(O)c(C=C2N=c3ccccc3=N2)sc1=S)c1cccc(Cl)c1	6.2	-53.1*	-0.6%	-21.6
CCn1cc(/C=C(\NC(=O)c2ccc(C)cc2)C(=O)NCCCn2ccnc2)c2ccccc21	/	/	/	-14.0
COc1ccc2nc3sc(C(=O)NCCCN4CCc5ccccc5C4)cc3cc2c1	-1.3	-88.3*	6.4%	-23.8
COc1cc2c(cc1OC)[C@@H]1Cc3ccc(OC)c(OC)c3CN1CC2	-2.1	-99.2*	0.6%	-33.8
COc1ccc(-c2cc3ccccc3n2CC(O)CNCCO)cc1 (stereo not given)	-16.3	0.0	0.6%	-10.3
CC1(Cc2cccc(C#N)c2)C(=O)Nc2c(Cl)cccc21 (stereo not given)	/	-11.6	/	48.2*
Cc1cc(-n2c(C)c3c(C)nnc(C)c3c2C)ccc1N	-5.3	6.6	-0.7%	26.9
Cc1cc(=O)[nH]c2nnc(SCc3ccc(F)cc3)n12	/	/	/	-12.7
O=C(Cn1c(=O)n(-c2ccc(Cl)cc2)c(=O)c2sc3ccccc3c21)NC1CCCCC1	/	/	/	-9.0
Brc1ccccc1OCCN1CCCC1	/	-61.6*	/	-12.2
CCOc1ccc(C(=O)NCC(c2cccs2)N(C)C)cc1OCC (stereo not given)	2.9	-58.8*	0.3%	-7.3
SMILES	TSHR antagonist	D3 antag	B2AR arrestin	DRD3 agonist
COCCNC(=S)N/N=C(\C)c1ccc(O)cc1	3.2	-3.3	-0.3%	-6.8
COc1ccc(C(=O)N/C(=C\c2ccco2)C(=O)NCCCn2ccnc2)cc1	24.3	-54.6*	-0.1%	-17.0
Cc1ccc(C(=O)N/C(=C\c2ccco2)C(=O)NCCCn2ccnc2)cc1C	8.7	1.3	-0.3%	4.1
O=C(c1cccn1-c1nnc(N2CCCC2)s1)N1CCN(c2ccc(Cl)cc2)CC1	/	/	/	-4.8
COc1ccc(-c2nc(CN3CCN(C(=O)c4ccco4)CC3)c(C)o2)c(F)c1	1.0	20.3	-3.0%	34.7*
CCOc1ccc(/C=C/C(=O)N(CC)CC(=O)Nc2ccc3c(c2)OCCO3)cc1OC	-1.4	1.3	-0.3%	-6.7
CCC(=O)N1CCc2cc(Br)cc(S(=O)(=O)N3CCCCCC3)c21	-10.5	-64.2*	-1.1%	2.9
CC(C)CC(=O)NC(=S)Nc1nc(-c2cccc3ccccc23)cs1	17.3	-73.4*	-0.4%	-8.6
COc1ccc(-n2cc(CNCCc3nc(C)cc(C)n3)c(-c3ccccc3Cl)n2)cc1	-17.6	-85.4*	-0.4%	-25.2
Cc1ccc(NC(=O)NCC2CCN(Cc3cccc(Cl)c3)CC2)c(Cl)c1	6.0	-26.9	0.4%	-14.9
CCOc1c(Cl)cc(/C=C/C(=O)N(CC)CC(=O)Nc2ccc(NC(C)=O)cc2)cc1OC	-1.8	-52.7*	0.1%	-8.7
CCN(c1ccccc1)S(=O)(=O)c1ccc(NC(=S)NC(=O)c2cccs2)cc1	-38.5	-74.3*	0.1%	-11.2
COc1ccc(OCC(=O)Nc2ccc3c(c2)nc(CN2CCN(C(C)=O)CC2)n3C)cc1	-8.6	-10.3	-0.2%	1.3
COc1ccc(C(CNC(=S)NCc2ccccc2)N2CCCC2)cc1 (stereo not given)	5.2	-57.8*	0.2%	-34.8
Cc1ccc(C(=O)C2CCN(CC(=O)NCc3ccc(F)cc3)CC2)cc1	6.9	-93.1*	-0.3%	-29.4
CCN(CC)c1ccc(NC(=O)c2cnc3c(-c4ccccc4)c(C)nn3c2C)c(C)c1	/	/	/	-4.4
CCOc1ccccc1NC(=O)Cn1c(=O)n(-c2ccccc2)c(=O)c2c1c1cc(C)ccc1n2C	/	/	/	-0.8
CCC(=O)N1Cc2cc(C(=O)Nc3nccs3)nc(-c3cccc(-c4ccccc4OC)c3)c2[C@H]1CCO	/	7.4	/	60.9*
COC(=O)[C@]12CCCCC=C1N(CCc1ccc(OC)c(OC)c1)C(=O)[C@H](CC(=O)NCc1cccs1)C2	/	15.7	/	5.7
CC(C)(C)c1cc(CN2CCOCC2)c(C(=O)O)o1	1.0	-80.6*	0.0%	-1.4
C(=C\c1ccccc1)/CN1CCN(C(c2ccnc3ccccc23)c2nnnn2C2CCCC2)CC1 (stereo not given)	/	-29.2	/	-9.9
CNCCCOc1ccc(Cl)cc1C(C)(C)C	-6.8	?	-0.1%	-12.0
O=C(N=C1SC2CS(=O)(=O)CC2N1c1ccc(F)cc1)C1CCCCC1 (stereo not given)	5.1	12.7	0.0%	1.0
Cc1ccc(C(C)C)cc1OCCOCCN1CCCC1	4.1	-66.1*	-0.8%	-1.5
